# Activity calls are given as the source filed them.
# Key:
# [1] = system: Plasmodium falciparum Sir2 (PF13_0152, Sir2A); test: pfSir2 binders on small-molecule microarrays, primary screen, biochemical, small-molecule microarray, 635 nm fluorescence (AID 1098); conditions: small-molecule microarray binding, fluorescence 635 nm; higher = more signal;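 further: score merges spot fluorescence intensity with its signal-to-noise ratio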
# [2] = small-molecule microarray binders of probe aDKK1, primary screen, biochemical, biotinylated probe, 635/667 nm fluorescence (AID 1099); conditions: higher = more signal;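 further: score merges 667nm spot fluorescence with signal to noise across triplicate slides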
# [3] = small-molecule microarray binders of probe aCHRDL2, primary screen, biochemical, biotinylated probe, 635/667 nm fluorescence (AID 1100); conditions: higher = more signal
# [4] = splicing luciferase reporter signal modulators, primary screen, spliceosome inhibition project, cell-based, HEK293, splice +/- reporter (AID 1101); conditions: luminescence, 24 h, higher = more signal, called active from +8 up or from −8 down;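 further: HEK293 cells carrying a splicing-competent luciferase reporter gene; test concentration not given here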
# [5] = biological target: Fibroblast growth factor 10 (Homo sapiens) (UniProt O15520); test: FGF10 binders on small-molecule microarrays, primary screen, biochemical, small-molecule microarray, 635 nm fluorescence (AID 1102); conditions: FGF10 binding, fluorescence 635 nm, higher = more signal
# [6] = system: glycogen synthase kinase-3 (GSK3A per assay name; protocol says GSK3B); test: GSK3 binders on small-molecule microarrays, primary screen, biochemical, small-molecule microarray, 635 nm fluorescence, GSK3A (AID 1103); conditions: small-molecule microarray binding, fluorescence 635 nm; higher = more signal; further: the record names both GSK3A and GSK3B
# [7] = biological target: Epidermal growth factor receptor (Homo sapiens) (UniProt P00533); test: EGFR binders on small-molecule microarrays, primary screen, biochemical, small-molecule microarray, 635 nm fluorescence (AID 1104); conditions: EGFR binding, higher = more signal;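 further: score merges 667 nm emission intensity with spot signal to noise over triplicate slides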
# [8] = biological target: Follistatin-related protein 3 (Homo sapiens) (UniProt O95633); test: FSTL3 binders on small-molecule microarrays, primary screen, biochemical, small-molecule microarray, 635 nm fluorescence (AID 1105); conditions: FSTL3 binding, higher = more signal;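 further: score merges emission near 667 nm and signal to noise per printed spot across three slides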
# [9] = biological target: Dickkopf-related protein 1 (Homo sapiens) (UniProt O94907); test: DKK1 binders on small-molecule microarrays, primary screen, biochemical, small-molecule microarray, 635 nm fluorescence scan (AID 1106); conditions: DKK1 binding, higher = more signal;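 further: score merges emission near 667 nm with signal to noise over three replicate slides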
# [10] = system: Inhibin beta A chain (activin A); test: INHBA (activin A) binders on microarrays, primary screen, biochemical, small-molecule microarray, 635 nm fluorescence scan (AID 1107); conditions: small-molecule microarray binding, higher = more signal;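 further: mouse activin A protein probed at 4.33 µg/mL on printed slides; score merges bound-protein fluorescence near 667 nm with spot signal-to-noise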
# [11] = system: Human papillomavirus type 1a protein E7 (residues 44-93); test: HPV1a E7 fragment binders on microarrays, primary screen, biochemical, small-molecule microarray, residues 44-93, 635 nm fluorescence (AID 1108); conditions: small-molecule microarray binding, fluorescence 635 nm; higher = more signal;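 further: E7 fragment applied at 1 µg/mL in TBST for 1 h at 4 C; score combines spot fluorescence with its signal to noise ratio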
# [12] = modulators of HCV replicon luciferase signal, primary screen, HCV replication inhibitor project, Huh7 cells, luciferase reporter (AID 1109); conditions: 48 h, higher = more signal;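 further: huh7 hepatoma cells harbouring a luciferase neomycin HCV replicon reporter; luciferase luminescence as measure of HCV replicon replication; test concentration not given here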
# [13] = biological target: Left-right determination factor 2 (Homo sapiens) (UniProt O00292); test: LEFTY2 binders on small-molecule microarrays, primary screen, biochemical, small-molecule microarray, 635 nm fluorescence scan (AID 1110); conditions: LEFTY2 binding, higher = more signal
# [14] = biological target: Calmodulin-1 (Homo sapiens) (UniProt P0DP23); test: CALM1 binders on microarrays, EGTA buffer, profiling panel, biochemical, small-molecule microarray, Cy5-labelled CALM1 (AID 1111); conditions: Cy5-CALM1 binding fluorescence, higher = more signal;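 further: labelled calmodulin applied in Tris saline Tween buffer holding calcium plus EGTA and DTT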
# [15] = biological target: Calmodulin-1 (Homo sapiens) (UniProt P0DP23); test: calcium-bound CALM1 binders on microarrays, profiling panel, artefact control for SMM control-protein annotation, biochemical, small-molecule microarray, Cy5-labelled CALM1, plus calcium (AID 1112); conditions: Cy5-CALM1 binding fluorescence, higher = more signal;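 further: score merges spot fluorescence with signal to noise from triplicate slides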
# [16] = small-molecule microarray binders of probe aWnt5a, primary screen, biochemical, biotinylated probe, 635/667 nm fluorescence (AID 1113); conditions: higher = more signal;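 further: score merges 667 nm fluorescence intensity with signal-to-noise per printed feature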
# [17] = small-molecule microarray binders of probe aShh, primary screen, biochemical, biotinylated probe, 635/667 nm fluorescence (AID 1114); conditions: higher = more signal;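 further: probe is biotin-labelled aShh protein from a stem cell growth factor screen; measures binding of labelled protein to compounds printed on the slide; score merges feature fluorescence at 667 nm with signal-to-noise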
# [18] = small-molecule microarray binders of probe aNog, primary screen, biochemical, biotinylated probe, 635/667 nm fluorescence (AID 1115); conditions: higher = more signal;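 further: probe is biotinylated aNog protein used at 0.15 µg/mL for 1 h at 4 C; z-score combines 667 nm fluorescence of each spot with its signal to noise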
# [19] = biological target: Torsin-1A-interacting protein 1 (Homo sapiens) (UniProt Q5JTV8); test: LAP1 binders from COS7 cell lysate, primary screen, small-molecule microarray, 635/667 nm fluorescence (AID 1116); conditions: COS7-hLAP1 lysate binding, 635 nm fluorescence, higher = more signal
# [20] = biological target: Alpha-bungarotoxin (Bungarus multicinctus) (UniProt P60615); test: alpha-bungarotoxin binders on microarray, profiling panel, artefact control for SMM control protein annotation, biochemical, small-molecule microarray, Alexa647 label, 635/667 nm fluorescence (AID 1117); conditions: alpha-BTX-A647 binding fluorescence, higher = more signal
# Chain of Alpha-bungarotoxin (Bungarus multicinctus) (P60615 whole entry, looked up): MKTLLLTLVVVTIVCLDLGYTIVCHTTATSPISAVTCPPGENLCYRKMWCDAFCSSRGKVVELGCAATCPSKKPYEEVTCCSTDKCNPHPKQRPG
# Chain of Torsin-1A-interacting protein 1 (Homo sapiens) (Q5JTV8 whole entry, looked up): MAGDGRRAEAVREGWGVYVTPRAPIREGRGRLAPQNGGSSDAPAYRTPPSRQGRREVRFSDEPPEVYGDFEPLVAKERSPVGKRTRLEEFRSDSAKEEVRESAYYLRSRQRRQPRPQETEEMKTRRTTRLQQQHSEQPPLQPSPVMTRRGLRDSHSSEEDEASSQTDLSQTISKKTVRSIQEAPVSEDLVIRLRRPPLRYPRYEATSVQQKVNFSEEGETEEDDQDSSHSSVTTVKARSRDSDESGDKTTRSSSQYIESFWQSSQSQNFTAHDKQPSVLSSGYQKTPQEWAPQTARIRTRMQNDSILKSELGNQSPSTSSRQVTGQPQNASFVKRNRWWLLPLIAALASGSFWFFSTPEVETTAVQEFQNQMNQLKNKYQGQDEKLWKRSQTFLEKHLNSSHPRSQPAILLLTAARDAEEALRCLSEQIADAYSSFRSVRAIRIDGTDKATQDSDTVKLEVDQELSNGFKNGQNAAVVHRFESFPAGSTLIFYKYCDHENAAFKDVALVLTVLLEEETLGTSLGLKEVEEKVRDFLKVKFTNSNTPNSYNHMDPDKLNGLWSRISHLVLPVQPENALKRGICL
# Chain of Epidermal growth factor receptor (Homo sapiens) (P00533 whole entry, looked up): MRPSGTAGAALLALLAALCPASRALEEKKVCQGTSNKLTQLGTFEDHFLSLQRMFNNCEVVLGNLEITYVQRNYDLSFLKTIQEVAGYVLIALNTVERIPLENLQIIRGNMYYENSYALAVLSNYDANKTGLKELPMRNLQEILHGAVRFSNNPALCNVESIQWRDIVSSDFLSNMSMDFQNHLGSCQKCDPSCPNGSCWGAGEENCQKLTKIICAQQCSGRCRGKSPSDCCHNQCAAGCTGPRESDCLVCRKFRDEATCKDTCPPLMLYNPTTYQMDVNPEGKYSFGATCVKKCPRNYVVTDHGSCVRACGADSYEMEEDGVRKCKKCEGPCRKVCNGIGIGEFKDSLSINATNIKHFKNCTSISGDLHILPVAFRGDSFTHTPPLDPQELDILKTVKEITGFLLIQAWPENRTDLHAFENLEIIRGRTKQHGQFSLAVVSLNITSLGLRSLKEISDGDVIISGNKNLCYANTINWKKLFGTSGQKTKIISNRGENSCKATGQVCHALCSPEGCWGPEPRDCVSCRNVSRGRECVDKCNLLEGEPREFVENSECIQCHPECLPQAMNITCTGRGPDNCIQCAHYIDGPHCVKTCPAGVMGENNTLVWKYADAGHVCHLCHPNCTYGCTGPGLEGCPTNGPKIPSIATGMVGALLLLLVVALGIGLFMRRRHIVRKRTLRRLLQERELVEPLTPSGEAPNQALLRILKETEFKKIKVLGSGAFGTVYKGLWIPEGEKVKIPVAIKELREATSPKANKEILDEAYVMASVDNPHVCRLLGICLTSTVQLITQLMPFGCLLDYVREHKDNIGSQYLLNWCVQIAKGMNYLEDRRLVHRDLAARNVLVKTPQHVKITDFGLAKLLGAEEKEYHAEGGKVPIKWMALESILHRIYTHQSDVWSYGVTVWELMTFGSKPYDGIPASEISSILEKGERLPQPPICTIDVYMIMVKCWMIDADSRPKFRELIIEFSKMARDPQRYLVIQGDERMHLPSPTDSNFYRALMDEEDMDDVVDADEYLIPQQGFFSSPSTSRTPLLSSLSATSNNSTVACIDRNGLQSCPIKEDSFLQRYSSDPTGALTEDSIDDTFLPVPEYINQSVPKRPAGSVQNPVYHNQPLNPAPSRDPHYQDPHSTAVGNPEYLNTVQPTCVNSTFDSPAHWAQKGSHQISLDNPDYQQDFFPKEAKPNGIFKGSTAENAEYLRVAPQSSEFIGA
# Chain of Dickkopf-related protein 1 (Homo sapiens) (O94907 whole entry, looked up): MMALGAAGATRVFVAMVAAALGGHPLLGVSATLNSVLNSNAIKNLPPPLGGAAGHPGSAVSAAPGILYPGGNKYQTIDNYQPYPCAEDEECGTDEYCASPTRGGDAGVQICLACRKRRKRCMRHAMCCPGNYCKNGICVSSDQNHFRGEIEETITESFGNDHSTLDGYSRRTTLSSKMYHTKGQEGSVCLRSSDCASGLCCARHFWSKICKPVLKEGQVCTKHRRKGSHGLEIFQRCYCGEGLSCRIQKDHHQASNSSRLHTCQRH
# Chain of Follistatin-related protein 3 (Homo sapiens) (O95633 whole entry, looked up): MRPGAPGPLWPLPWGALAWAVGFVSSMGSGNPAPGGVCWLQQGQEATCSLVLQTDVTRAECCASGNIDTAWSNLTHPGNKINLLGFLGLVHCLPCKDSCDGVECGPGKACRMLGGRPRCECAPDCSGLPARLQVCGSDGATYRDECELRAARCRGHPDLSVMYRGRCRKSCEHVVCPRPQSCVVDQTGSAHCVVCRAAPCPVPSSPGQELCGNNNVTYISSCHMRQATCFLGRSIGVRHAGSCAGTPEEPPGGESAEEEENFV
# Chain of Fibroblast growth factor 10 (Homo sapiens) (O15520 whole entry, looked up): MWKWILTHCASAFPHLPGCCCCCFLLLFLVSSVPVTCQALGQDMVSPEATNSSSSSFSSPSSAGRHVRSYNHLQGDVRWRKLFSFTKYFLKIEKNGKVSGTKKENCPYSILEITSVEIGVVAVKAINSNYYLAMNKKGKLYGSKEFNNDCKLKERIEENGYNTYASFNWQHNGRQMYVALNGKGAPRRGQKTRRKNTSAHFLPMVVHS
# Chain of Left-right determination factor 2 (Homo sapiens) (O00292 whole entry, looked up): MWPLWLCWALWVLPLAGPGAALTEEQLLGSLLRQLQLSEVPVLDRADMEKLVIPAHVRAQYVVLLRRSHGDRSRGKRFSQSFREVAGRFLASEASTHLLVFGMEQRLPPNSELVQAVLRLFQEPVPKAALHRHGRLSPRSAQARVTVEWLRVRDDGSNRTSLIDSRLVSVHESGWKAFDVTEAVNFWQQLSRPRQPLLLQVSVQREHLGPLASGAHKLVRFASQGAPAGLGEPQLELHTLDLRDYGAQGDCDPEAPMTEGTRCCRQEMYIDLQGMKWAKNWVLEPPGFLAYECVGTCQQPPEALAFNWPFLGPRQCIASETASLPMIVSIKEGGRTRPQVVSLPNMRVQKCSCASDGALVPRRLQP
Compound,composite z-score [1],composite z-score [2],composite z-score [3],z-score [4],composite z-score [5],composite z-score [6],composite z-score [7],composite z-score [8],composite z-score [9],composite z-score [10],composite z-score [11],z-score [12],composite z-score [13],composite z-score [14],composite z-score [15],composite z-score [16],composite z-score [17],composite z-score [18],composite z-score [19],composite z-score [20]
CCOC(=O)C1CCCCN1 (stereo not given),0.19,1.06,-0.193,-0.283 (inactive),0.946,0.682,0.403,0.653,0.516,-0.104,0.728,0.417,0.4,-0.178,-0.483,0.312,0.444,0.144,0.488,0.54
CC(C)(C)OC(=O)CC[C@]1(C(=O)NCC(O)CO)N=C(c2ccc(OCCCO)cc2)O[C@H]1c1ccccc1 (stereo not given in full),0.835,1.1,0.897,-0.495 (inactive),0.57,0.206,-0.516,-0.715,-1.09,-0.0014,1.32,-1.74,-1.13,0.451,1.24,-0.0403,-0.0904,0.701,1.93,-0.383
CO[C@]12C=C(Br)[C@@H](C[C@@H]1c1cccc(C)c1)[C@@]1(CO1)C2=O,1.53,-0.306,-0.284,-0.258 (inactive),0.0635,-0.207,-0.14,0.261,0.0254,0.521,0.194,-3.39,0.334,-0.426,-0.83,-0.247,-0.2,-0.0852,-0.373,-0.157
CCOC(=O)C[C@H]1[C@H](OC(=O)c2ccc(C(=O)c3ccccc3)cc2)[C@@H](NC(=O)Cc2ccc(OC)cc2)c2cc(OCCCO)ccc2N1C(=O)c1ccccc1,-0.186,0.0467,0.521,-0.449 (inactive),0.281,-0.0732,0.12,-0.0059,0.0251,0.643,0.41,-1.15,0.117,0.0574,0.425,0.112,-0.237,0.0775,0.516,0.168
O=C(CS)NCCCCCNC(=O)[C@@H]1C[C@@H]2C(=O)N3CCC[C@H]3C(=O)N2[C@@H]1c1cccc(OCCO)c1,1.47,-0.137,0.468,0.501 (inactive),0.453,0.649,0.196,-0.596,0.292,-0.525,1.42,-0.367,-0.429,1.39,-1.29,-0.073,-0.16,-0.565,1.76,1.14
Cc1cc(C)c(C(O)C2C=CC3C(=O)N(c4ccccc4)C(=O)C3N2Nc2ccc(C(C)C)cc2)c(C)c1 (stereo not given),0.68,1.19,1.08,-0.00156 (inactive),0.978,1.25,-0.0206,0.818,-0.0403,0.202,-0.9,0.437,0.229,2.15,1.37,0.0792,0.664,1.21,1.27,2.85
[N-]=[N+]=Nc1ccccc1[C@H]1OC(c2ccc(OCCCO)cc2)=N[C@@]1(CCS(=O)(=O)c1ccccc1)C(=O)NCCN1CCOCC1,1.35,-0.135,0.775,-0.0945 (inactive),1.41,1.21,0.131,1.19,0.248,0.903,1.4,0.517,-0.354,0.757,-0.368,0.0246,0.315,1.03,0.936,0.755
COCCOC(=O)N1C(=O)[C@@]2(c3cc(C#CC4=CCCCC4)ccc31)[C@H](c1ccc(OCCO)cc1)N1[C@H](c3ccccc3)[C@H](c3ccccc3)OC(=O)[C@H]1[C@@H]2C(=O)N1CCN(c2ncccn2)CC1,0.28,0.0367,0.262,0.515 (inactive),1.34,1.3,0.494,0.866,0.605,0.783,1.05,-0.807,0.671,0.623,0.189,-0.034,-0.0146,0.759,0.835,0.418
CN(C)CCCNC(=O)[C@@]1(C)c2ccccc2C(=O)N(Cc2ccccc2)[C@H]1c1ccc(CO)cc1,1.71,-0.719,0.683,0.711 (inactive),-0.476,-0.35,-1.48,-0.456,0.0494,1,-0.775,-1.94,-0.157,-1.06,-1.12,0.0026,-0.138,-0.33,-0.281,-0.358
C=C(CCCC)/C(=C/C[C@@H](OC(=O)c1ccncc1)c1ccccc1OCCO)c1cnc2ccccc2c1,1.26,0.276,0.178,1.03 (inactive),1.44,1.15,1.02,1.33,0.736,1.69,1.33,-2.77,0.845,0.616,-0.759,0.16,-0.0849,-0.218,1.92,1.35
CCCNC(=O)[C@@H]1c2ccccc2C(=O)N(C(C)C)[C@H]1c1ccc(CO)cc1,0.32,0.02,0.933,0.844 (inactive),-0.342,-0.307,-0.87,-0.961,-0.375,0.534,0.123,-0.362,-0.378,-0.193,0.0439,-0.104,0.0062,-0.287,0.625,-0.182
